Measured values from PubChem BioAssay (NCI).
This is part of a sample that, as a whole, favours compounds with a hit. Of some 79,000 tested, about 15% had one in any assay. Cut-off read from the data, not from the text of the source: active = growth inhibition above about 70%; inactive = the rest.

Legend:
[1] = NCI Yeast Anticancer Drug Screen. Data for the rad50 strain (AID 155);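 note: 0% = growth of vehicle-only cultures of the same strain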; settings: S. cerevisiae rad50 strain growth inhibition; at 50.0 µM; stronger effect = higher value
Summary of the method: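 Yeast carrying a defined DNA repair defect were exposed to test compounds, and growth was compared with vehicle-treated controls to give percent inhibition.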

[2] = NCI Yeast Anticancer Drug Screen. Data for the mec2-1 strain (AID 157); settings: S. cerevisiae mec2-1 strain, at 50.0 µM, stronger effect = higher value
Summary of the method: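 mec2-1 yeast strain, carrying an alteration in DNA damage repair or cell cycle control, was exposed to compounds; growth inhibition was measured relative to vehicle-treated controls.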

[3] = NCI Yeast Anticancer Drug Screen. Data for the sgs1 mgt1 strain (AID 161);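 note: 0% = growth of cultures given vehicle only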; settings: S. cerevisiae sgs1 mgt1 strain, at 50.0 µM, stronger effect = higher value
Summary of the method: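 Percent growth inhibition was derived by comparing compound-exposed mutant yeast with vehicle-exposed cultures. The strain carries alterations in DNA damage repair.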

[4] = NCI Yeast Anticancer Drug Screen. Data for the cln2 rad14 strain (AID 165);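 note: 0% = growth equal to vehicle treated cultures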; settings: S. cerevisiae cln2 rad14 strain, at 50.0 µM, stronger effect = higher value
Summary of the method: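 Yeast carrying cln2 and rad14 alterations (cell cycle control and DNA damage repair) were exposed to compounds. Growth inhibition was measured against vehicle-treated controls.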

[5] = NCI Yeast Anticancer Drug Screen. Data for the bub3 strain (AID 167); settings: S. cerevisiae bub3 mutant strain, at 50.0 µM, stronger effect = higher value
Summary of the method: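 Compounds were applied to a genetically altered yeast strain carrying a cell-cycle control defect. Growth inhibition was scored against vehicle-treated controls.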

[6] = NCI Yeast Anticancer Drug Screen. Data for the mlh1 rad18 strain (AID 175); settings: S. cerevisiae mlh1 rad18 strain growth inhibition; at 50.0 µM; stronger effect = higher value
Summary of the method: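 Growth inhibition of the yeast strain was measured after compound exposure and expressed relative to vehicle-treated controls. The strain carries defined defects in DNA damage repair.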

Measured: growth inhibition

COc1nc(NC2OC(COC(C)=O)C(OC(C)=O)C(OC(C)=O)C2OC(C)=O)c(-c2csc(N)n2)c(=O)n1C (centres undefined)
inactive: [1] -6.6% | [2] -26.2% | [3] -18.8% | [4] 4.35% | [5] -11.3% | [6] -4.55%

O=[N+]([O-])c1ccc(OCc2ccccc2)c(Cl)c1
inactive: [1] -4.2% | [2] 17.1% | [3] 25.9% | [4] -13.8% | [5] 46.3% | [6] 30.4%

BrC1(Br)C2COCOCC21 (centres undefined)
inactive: [1] -9.6% | [2] -1.4% | [3] -1.05% | [4] 0.55% | [5] -4.75% | [6] 8.05%

COc1ccc2c(CC(=O)O)cc(=O)oc2c1
inactive: [1] 12.2% | [2] -22.8% | [3] 15.4% | [4] 7.7% | [5] 8.95% | [6] 14.2%
